High-throughput results: PubChem, National Center for Advancing Translational Sciences (NCATS)
Vaccinia Venus – qHTS for Stage-Specific Inhibitors of Vaccinia Orthopoxvirus: Venus Reporter Primary qHTS; Vaccinia virus Venus reporter expression, fluorescence; Potency, µM (top dose mostly 36.5 µM), most hits filed as inhibitors; 330,000 compounds, 0.46% hits; AID 720580, 2013; calls by dose curve; tested in A549 cells; further: nearly all actives have a fitted effect of over 30% in size
FMDV antiviral – High Throughput Screening for Foot and Mouth Disease Virus Antivirals. AID 1159524, 2015. Potency, µM (titrated, usually from 57.9 µM), hits mostly inhibitors. 410,000 compounds, 1.2% hits. FMDV antiviral cell-based qHTS; calls by dose curve; tested in HEK293T cells; further: read-out not given here; nearly all actives have a fitted effect of over 45% in size
VACV mCherry inh – qHTS for Stage-Specific Inhibitors of Vaccinia Orthopoxvirus: mCherry Reporter Primary qHTS. Vaccinia virus mCherry reporter infection, fluorescence. Potency, µM (titrated, usually from 36.5 µM), actives largely listed as inhibitors. 310,000 compounds, 0.63% hits; calls by dose curve; tested in A549 cells; further: nearly all actives have a fitted effect of over 35% in size
MARV entry inh – qHTS for inhibitors of binding or entry into cells for Marburg Virus. Marburg virus pseudotyped entry inhibition, cell reporter. Potency, µM (series often up to 37.8 µM), actives largely listed as inhibitors. 300,000 compounds, 1.8% hits. AID 540276, 2011; calls by dose curve; tested in HEK293 cells
Lassa entry inh – qHTS for Inhibitors of binding or entry into cells for Lassa Virus | Potency, µM (doses to about 37.9 µM), usual class: inhibitors | Lassa virus pseudotype entry inhibition, cell reporter | 300,000 compounds, 1.2% hits; calls by dose curve; tested in HEK293 cells; further: nearly all actives have a fitted effect of over 50% in size
Each line names hits and unclear results; the compound was inactive in the other large screens. This is a sample that favours compounds with a hit; in the whole collection about 3.2% have one here.

CN(C)CCC1(C2=CCCC2)CC/C(=C/c2ccc(Cl)cc2)C1=O (stereo not given)	Vaccinia Venus 11.2µM, VACV mCherry inh inconclusive, MARV entry inh inconclusive, Lassa entry inh 12.6µM
CCCc1c(NC(=O)Nc2ccc(Cl)cc2Cl)cnn1-c1ccccc1	VACV mCherry inh inconclusive, MARV entry inh 0.89µM, Lassa entry inh inconclusive
Cc1cc(O)c(C(=O)c2cnc3c(c2)COc2ccccc2-3)cc1Cl	none
CCCOc1c(Br)cc(/C=N/O)cc1OC	Vaccinia Venus inconclusive, MARV entry inh 10µM (no result: VACV mCherry inh)
C[C@]12CCC(=O)C=C1CCC1C2CC[C@@]2(C)C1CC[C@]2(C)O (stereo not given in full)	MARV entry inh inconclusive, Lassa entry inh inconclusive
COc1ccc(/C(O)=C2\C(=O)C(=O)N(c3cc(C)on3)[C@H]2c2ccccc2OC)cc1C	none (no result: Vaccinia Venus, FMDV antiviral, VACV mCherry inh, Lassa entry inh)
CSc1nc(C)cc(OCC(=O)N/N=C/c2ccccc2O)n1	Vaccinia Venus inconclusive, FMDV antiviral inconclusive, VACV mCherry inh 11.2µM, MARV entry inh 2.82µM, Lassa entry inh inconclusive
COc1ccc([C@]23Cc4cc(OC)c(OC)cc4[C@H](O2)C2=C(CC(C)(C)CC2=O)O3)cc1	none (no result: Vaccinia Venus, FMDV antiviral, VACV mCherry inh, Lassa entry inh)
O=C(Nc1nc(-c2ccccc2)cs1)c1ccccc1NS(=O)(=O)c1ccc(F)cc1	Vaccinia Venus inconclusive, FMDV antiviral inconclusive, VACV mCherry inh inconclusive, MARV entry inh inconclusive, Lassa entry inh 3.7µM
CCC(=O)c1ccc(OCc2ccc(C(=O)c3ccccc3)cc2)cc1	FMDV antiviral inconclusive, MARV entry inh inconclusive, Lassa entry inh 5.01µM
CC(=O)Nc1ccc(/C(C)=N/Nc2nc(Nc3cccc4ccccc34)nc(N3CCOCC3)n2)cc1	Vaccinia Venus inconclusive, MARV entry inh 1.4µM, Lassa entry inh inconclusive
CCN(CC)CCn1c(=N)n(CC(O)COc2cccc(C)c2)c2ccccc21 (stereo not given)	FMDV antiviral inconclusive, VACV mCherry inh inconclusive, MARV entry inh inconclusive, Lassa entry inh inconclusive
O=S(=O)(Nc1cccc2cccnc12)c1ccccc1	Vaccinia Venus 12.6µM, FMDV antiviral inconclusive, VACV mCherry inh 10µM, MARV entry inh inconclusive, Lassa entry inh inconclusive
O=C(Nc1ccc(S(=O)(=O)N2CCCCC2)cc1)c1ccc(CN2CCOCC2)cc1	Vaccinia Venus inconclusive, MARV entry inh 8.2µM, Lassa entry inh inconclusive (no result: FMDV antiviral)
Cc1cccc(Nc2nnc(-c3ccc(N4CCOCC4)c([N+](=O)[O-])c3)c3ccccc23)c1	MARV entry inh 2.24µM, Lassa entry inh 10µM
CCOc1ccc(/C=C/c2ccc3ccccc3n2)cc1OCC	none (no result: FMDV antiviral, MARV entry inh, Lassa entry inh)
CCC(C)(C)c1ccc(OCCCC[n+]2ccccc2)c(C(C)(C)CC)c1	FMDV antiviral 31.6µM (no result: Vaccinia Venus, VACV mCherry inh, MARV entry inh, Lassa entry inh)
CN1CCN(Cc2nc3ccccc3c(=O)n2Cc2nc(-c3ccc4ccccc4c3)cs2)CC1	Vaccinia Venus 13µM, FMDV antiviral inconclusive, VACV mCherry inh inconclusive, MARV entry inh inconclusive, Lassa entry inh inconclusive
O=C(NC1CCCCCCC1)C1c2ccccc2C(=O)N1Cc1cccs1 (stereo not given)	Lassa entry inh inconclusive
CNC(=S)N/N=C/c1cccc(OCc2ccccc2F)c1	MARV entry inh inconclusive, Lassa entry inh 3.98µM
O=C1/C(=C\c2ccccc2)CCc2c1[nH]c1ccccc21	MARV entry inh 16.4µM, Lassa entry inh inconclusive (no result: Vaccinia Venus, VACV mCherry inh)
CCN(CC)CCNC(=S)Nc1ccc2nc(N3CCN(C)CC3)cc(C)c2c1	MARV entry inh inconclusive, Lassa entry inh inconclusive
Cc1cccc(CN2C(=O)/C(=C\c3ccc(C(=O)NCCN4CCOCC4)cc3)Sc3ccccc32)c1	FMDV antiviral 40µM, MARV entry inh inconclusive, Lassa entry inh inconclusive
CSCC[C@@H](CO)NC(=O)[C@H]1O[C@@H](n2ccc(=O)[nH]c2=O)[C@H](O)[C@@H]1O	none (no result: MARV entry inh, Lassa entry inh)
Cc1ccc(O)c(NC(=O)CSc2n[nH]c(C)c2[N+](=O)[O-])c1	Vaccinia Venus inconclusive, VACV mCherry inh 2.5µM, MARV entry inh inconclusive
COc1ccc(C(=O)NNC(=S)NC(=O)C(C)(C)C)cc1	Vaccinia Venus inconclusive, VACV mCherry inh 3.98µM, MARV entry inh inconclusive, Lassa entry inh inconclusive
Cc1ccc(O)c(C(=O)C=Cc2ccccc2)c1	FMDV antiviral 35.5µM, MARV entry inh inconclusive
Clc1ccc2c(c1)CNc1c(ncnc1N1CCOCC1)O2	Vaccinia Venus 10µM, FMDV antiviral inconclusive (no result: VACV mCherry inh)
CN1CCN(c2ccc(NC(=O)c3cc4ccccc4o3)cc2)CC1	none (no result: Vaccinia Venus, VACV mCherry inh, MARV entry inh, Lassa entry inh)
COc1ccc(C2Nc3ccccc3C(=O)N2c2ccccc2F)cc1COc1ccc(NC(C)=O)cc1 (stereo not given)	none (no result: FMDV antiviral, MARV entry inh, Lassa entry inh)
CCN=C1S/C(=C\c2cc(OCC)c(O)cc2Br)C(=O)N1CC	Vaccinia Venus inconclusive, FMDV antiviral 31.6µM, VACV mCherry inh inconclusive, MARV entry inh inconclusive, Lassa entry inh inconclusive
